Shown are actives, neighbours in structure and some others; about 13% of the full set was active somewhere.
HADH2 inh: HADH2 (human) dehydrogenase inhibition; 73,000 compounds, 3.4% hits; Potency, µM (highest dose often 57.1 µM), for inactives: at the top dose activity change, negative = inhibition, most hits filed as inhibitors; Q99714; recombinant HADH2, NADH fluorescence, beta-hydroxybutyryl-CoA; also: potency is read from the fitted curve at half-maximal effect; % is scaled to controls: 0 for no effect and ±100 for the full control effect; nearly all actives have a fitted effect of over 60% in size
Target sequence (Q99714 whole entry, looked up, one chain of several): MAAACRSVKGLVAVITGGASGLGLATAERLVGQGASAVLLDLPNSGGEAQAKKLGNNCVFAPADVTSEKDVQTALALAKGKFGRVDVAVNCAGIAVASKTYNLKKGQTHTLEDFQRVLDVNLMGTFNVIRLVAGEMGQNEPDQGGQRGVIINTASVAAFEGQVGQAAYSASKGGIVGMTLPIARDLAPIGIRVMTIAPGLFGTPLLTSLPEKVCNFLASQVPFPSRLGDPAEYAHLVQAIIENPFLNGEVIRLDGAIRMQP
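E. coli-expressed His-tagged HADH2 tested at 20 nM in alkaline Tris buffer (pH 9.0); oxidation of 90 uM beta-hydroxybutyryl-CoA with 1 mM NAD+ tracked fluorimetrically for 4 min.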
AID923: qHTS Assay for Allosteric/Competitive Inhibitors of Caspase-1: Spectroscopic Profiling in AFC Spectral Region. compound fluorescence, AFC spectral region (405/520 nm). Potency, µM (titrated, usually from 57.5 µM), without a hit: at the top dose fluorescence increase, most hits filed as activators. 75,000 compounds, 1.1% hits. AID 923, 2007; also: potency is read from the fitted curve at half-maximal effect; 0% is about no effect
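Baseline compound fluorescence (AFC region, 405 nm ex/520 nm em) taken from the intercept of kinetic reads with 50 nM caspase-1 and 5 uM Ac-WEHD-AFC; normalized to an on-plate AFC standard curve; compounds titrated up to 57 uM.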
HSD17B inhib: HSD17B dehydrogenase inhibition; recombinant HSD17B10, NADH fluorescence kinetic; Potency, µM (titrated, usually from 57.1 µM), without a hit: at the top dose activity change, negative = inhibition, actives largely listed as inhibitors; 75,000 compounds, 7.6% hits;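 also: the protocol describes HADH2 (HSD17B10) and not the HSD17B4 of the title; potency is read from the fitted curve at half-maximal effect; % is scaled to controls: 0 for no effect and ±100 for the full control effect; nearly all actives have a fitted effect of over 70% in size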
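Enzyme plus compound, 15 min room temperature; substrate mix added (NAD+ 1 mM, beta-hydroxybutyryl-CoA 90 uM final); plates read kinetically for NADH fluorescence. HADH2 was His-tagged, E. coli-derived, 20 nM.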
PK Bst: pyruvate kinase (B. stearothermophilus) modulation; purified pyruvate kinase, luminescence ATP production; ribose 5-phosphate activator present at AC10; Potency, µM; 51,000 compounds, 1.2% hits; in the data active = potency below about 11 µM; inconclusive = mostly about 12 µM to 25 µM;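 the screen sought inhibitors and activators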;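 also: potency is read from the fitted curve at half-maximal effect; scaled between full activation by ribose 5 phosphate and full inhibition by luteolin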
4-MU autofl: compounds fluorescent in 4-MU spectral region; compound autofluorescence, 340/450 nm, 4-MU equivalents; active compounds read high; max dye-equivalent concentration, M; 59,000 compounds, 11% hits; in the data active = max dye-equivalent concentration above about 10 nM; inconclusive = mostly about 1.1 nM to 9.6 nM
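Compounds in 100 mM Tris, pH 8.0, incubated 15 min at room temperature, then fluorescence read at 340 nm excitation/450 nm emission. Signal converted to 4-MU dye-equivalent concentration using an on-plate six-point 4-MU standard curve.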
A350 autofl: A350 region autofluorescence. 59,000 compounds, 11% hits. max dye-equivalent concentration, M. Compound autofluorescence, 340/450 nm, Alexa 350 dye-equivalents; active compounds read high; in the data active = max dye-equivalent concentration above about 10 nM; inconclusive = mostly about 1.1 nM to 9.6 nM
The depositor's hits bear a star; i = inactive; ? = inconclusive; . = no result given; [ ] = remark or other dose. Unless noted, calls follow the shape of the dose curve; as a rule, active = well fitted curve in the direction sought with a large enough effect; inconclusive = small, poorly fitted or top-dose-only effect, or another doubt; inactive = no such curve, though single readings can be large; an effect the other way counts as inactive or inconclusive.

SMILES	HADH2 inh	AID923	HSD17B inhib	PK Bst	4-MU autofl	A350 autofl
C=CCn1c(C)cc(C(=O)CSc2nnc(Cc3ccccc3)o2)c1C	1%	-1%	-4%	>57	i	i
COC(=O)[C@H](CCSC)NC(=O)Nc1ccc(C(C)C)cc1	-2%	0%	13%	>57	?	?
COc1ccc(-n2c(=O)c(-c3ccc(F)cc3)nc3cncnc32)cc1	5%	5%	8%	.	i	i
COC(=O)NC(/C(C(=O)OC)=C(\C)NCc1ccccc1)c1ccc2ccccc2c1 (stereo not given)	-17%[11.4 µM]	1%[11.5 µM]	4µM*	.	.	.
O=c1nc(-c2ccccc2)c2ccccc2[nH]1	-16%	3%	25µM*	>57	2e-07M*	1.7e-07M*
CCOC(=O)c1ccc2c(c1)C1C=CCC1C(C(=O)O)N2 (stereo not given)	4µM*	1%	3.2µM*	.	?	?
CC(=O)c1cc2c(cc1O)OC(C)(C)C=C2	.	-1%	-2%	.	.	.
O=C1c2oc3ccccc3c(=O)c2C(c2cccnc2)N1Cc1ccco1 (stereo not given)	7%	1%	-5%	>57	?	?
CN1C(=O)C(Cc2c[nH]c3ccccc23)NC1=S (stereo not given)	?	1%	-20%	.	.	.
O=C(c1ccco1)N1CCN(c2nc(C(F)(F)F)nc3c2nnn3Cc2ccccc2)CC1	-28%	2%	32µM*	>57	i	i
O=c1[nH]c(Cn2nnc(-c3ccccc3)n2)nc2scc(-c3ccccc3)c12	8%	4%	-22%	>57	i	i
O=C1Cn2c(nc3ccccc32)-c2ccccc2N1	0%	1%	-26%	>11	?	?
COc1cc2[nH]c(=O)n(CCC(=O)N3CCc4ccccc4C3)c(=O)c2cc1OC	-12%	0%	32µM*	>57	i	i
CCN(CC)CCCC(C)Nc1nc(C)cc(Nc2ccc3nc(C)cc(N)c3c2)n1 (stereo not given)	-1%	1%	-15%	.	.	.
CCCn1c(C)nc2c(Nc3ccccc3)nc(C)nc21	-7%	0%	-3%	.	.	.
C1COC1	-8%	2%	-4%	.	.	.
COC(=O)c1ccc2c(c1)NC(=O)C1CCCN21 (stereo not given)	-11%	4%	32µM*	.	.	.
Cc1ccc(NC(=O)COC(=O)c2ccc3c(c2)NC(=O)C2CCCN32)cc1 (stereo not given)	-25%	6%	?	>57	?	?
COC(=O)CC1C(C)(C)C(=O)C2CC3=C4CC(=O)OC(c5ccoc5)[C@]4(C)CCC3[C@@]1(C)C2=O (stereo not given in full)	.	0%	-6%	.	.	.
O=C(NCc1ccccn1)c1ccc(=O)oc1	.	.	.	>11	5.1e-08M*	5.7e-08M*
O=C(Nc1ccc(N2CCOCC2)cc1)C1CCCN(S(=O)(=O)c2cccc(C(F)(F)F)c2)C1 (stereo not given)	-4%	1%	8%	>57	i	i
COC(=O)Nc1c(-c2ccccc2)nc2ccccn12	25µM*	-1%	32µM*	>57	?	?
Cc1ccc(NC(=O)CSc2nnc(-c3ccncc3)n2N)cc1C	7%	-3%	1%	>57	2.5e-08M*	?
O=C(OCCNc1ncc(C(F)(F)F)cc1Cl)c1ccc(S(=O)(=O)N2CCOCC2)cc1	14%	-1%	7%	>57	i	i
COC(=O)c1[nH]c2cccc(OC)c2c1NC(=O)CCN1CCN(c2ccccc2OC)CC1	?	0%	25µM*	>57	1.7e-08M*	?
SMILES	HADH2 inh	AID923	HSD17B inhib	PK Bst	4-MU autofl	A350 autofl
O=C(NC[C@H]1CCCCN1)c1cc(OCC(F)(F)F)ccc1OCC(F)(F)F	-2%	-1%	-4%	.	?	?
O=C(CN1C(=O)COc2ccccc21)NCCCN1CCc2ccccc2C1	17%	0%	-22%	>57	1.6e-08M*	1.5e-08M*
Oc1ccc(/C=C/c2cc(O)cc(O)c2)cc1	32µM*	1%	32µM*	3.7*	?	?
N#Cc1nc(-c2cccs2)oc1NCC1CCCO1 (stereo not given)	5µM*	-1%	32µM*	>57	2.8e-06M*	3.6e-06M*
CSCC[C@H](NC(=O)Nc1ccc(C)cc1)C(=O)O	5%	1%	-6%	>57	3.7e-08M*	5.4e-08M*
Cc1cc([C@](C)(N)C(=O)O)ccc1P(=O)(O)O	22%	3%	-10%	.	.	.
Cc1ccc(C)c(/C(O)=C2\C(=O)C(=O)N(CCCN(C)C)C2c2cccnc2)c1 (stereo not given)	-10%	2%	-3%	>57	i	i
CCOC(=O)N1CCN(S(=O)(=O)c2cccc3ccc(C)nc23)CC1	4%	-1%	-2%	?	i	i
O=C(O)[C@H]([C@H]1NCCS1)N1Cc2ccccc2C1	8%[11.4 µM]	4%[11.5 µM]	12%[11.4 µM]	.	i	i
COC(=O)c1[nH]c2cccc(OC)c2c1NC(=O)CCN1CCC(C)CC1	-23%	3%	32µM*	>57	1.5e-08M*	?
COc1ccc(S(=O)(=O)N(C)CC(=O)NCc2cccnc2)cc1C	?	1%	2%	>57	9.5e-06M*	8.7e-06M*
CCN(CC)CCCNC(=O)c1ccc(Cc2nc3ccccc3[nH]2)cc1	-12%	0%	5%	.	.	.
CCN(CC)CCCN1C(=O)c2oc3ccccc3c(=O)c2C1c1cccnc1 (stereo not given)	?	3%	?	>57	1.2e-08M*	1.3e-08M*
Cn1c(CCNC(=O)c2ccco2)nc2cc(NS(=O)(=O)c3ccc(Cl)cc3)ccc21	4%	-2%	4%	>57	i	i
CCc1c2c(nc3ccc(OC)cc13)COC2	19%	-3%	32µM*	.	.	.
O=C(NCc1ccco1)c1cc(-c2ccc3c(c2)OCO3)on1	111%	0%	25µM*	>57	?	?
COc1ccc(OC)c(-c2cc(C(=O)Nc3cccc(Cl)c3)no2)c1	32µM*	2%	32µM*	>57	2.9e-07M*	2.3e-07M*
CCCCNC(=O)CCC(=O)Nc1ccc2nc(N3CCOCC3)cc(C)c2c1	25µM*	-2%	25µM*	.	1.3e-06M*	1.2e-06M*
Cc1[nH]n2c(=O)c3c(nc2c1-c1ccc(Cl)cc1)CCC3	-22%	1%	?	>57	i	i
O=C(NCCc1ccccc1)c1ccc(=O)oc1	-11%	2%	133%	>57	?	?
